Measurements from PubChem BioAssay AID463173 (ICCB-Longwood Screening Facility, Harvard Medical School, 2010).
Hit rate of the full screen: of about 52,000 compounds, about 4,300 (8.3%) were called active. Cut-off read from the data, not from the text of the source: active = survival mostly below about 52% (no sharp cut-off); inactive = mostly above about 56%. Only a selection was taken, and actives are over-represented in it overall.

System: DeltatarO mutant
Experiment: growth inhibition of S. aureus wild type versus tarO mutant, primary screen, teichoic acid synthesis inhibitors, RN4220, OD600 (AID 463173)
Conditions: OD600, 18 h, active compounds read low, screened at 18.75 µg/mL (by protocol)

Row | SMILES | survival
1 | CCOC(=O)c1cc2c(=O)n3ccccc3nc2n(CCOC)c1=NC(=O)c1c(-c2ccccc2Cl)noc1C | 180% (inactive)
2 | Cc1ccc(-c2onc(C)c2C)cc1S(=O)(=O)NC1CCC(C)CC1 (centres undefined) | 82% (inactive)
3 | CCOc1ccc(CC(=O)Nc2c(C(=O)c3ccc(Cl)cc3)oc3ccccc23)cc1OCC | 48% (inactive)
4 | COc1cccc(COC(=O)c2ccc(-c3nnn(Cc4cccc(OC)c4)n3)cc2)c1 | 67% (inactive)
5 | CC(C)c1noc(-c2ccccc2OCC(=O)Nc2ccc([N+](=O)[O-])cc2)n1 | 61% (inactive)
6 | Cc1ccc(CN2CCCn3nc(C(=O)NCCc4ccc(Cl)cc4)cc3C2=O)cc1 | 71% (inactive)
7 | CCc1ccc(NC(=O)N2c3ccccc3Sc3ccccc32)cc1 | -2% (active)
8 | O=C(O)CSCCn1cccn1 | 93% (inactive)
9 | CCc1ccc(Cn2c(CNS(=O)(=O)c3ccc([N+](=O)[O-])cc3)nc3cccnc32)cc1 | 8% (active)
10 | CCOc1ccc(NC(=O)CSc2cn(CCNC(=O)c3ccccc3F)c3ccccc23)cc1 | 71% (inactive)
11 | O=C(c1cc2ccccc2oc1=O)N1CCN(c2ccc(Cl)cc2)CC1 | 66% (inactive)
12 | CCn1c2ccccc2c2cc(CN3CCN(Cc4cccc(Cl)c4)CC3)ccc21 | -1% (active)
13 | O=C(Nc1ccc(F)cc1F)C1CCN(S(=O)(=O)c2ccc3[nH]c(=O)ccc3c2)CC1 | 83% (inactive)
14 | COc1ccccc1OCc1nc(-c2cccc(C)c2)no1 | -3% (active)
15 | CCCn1ccc2c(OCC(=O)Nc3ccccc3OCC)cccc2c1=O | 102% (inactive)
16 | CCN(CC)c1ccc2cc(-c3nnc(-c4cccc(Cl)c4)o3)c(=O)oc2c1 | 69% (inactive)
17 | CCC(Sc1nnc(C)n2c1cc1occc12)C(=O)Nc1ccccc1OC (centres undefined) | 77% (inactive)
18 | Cc1nn(-c2ccccc2)c(-n2cccc2)c1C(=O)NCCc1ccc(Cl)cc1 | 4% (active)
19 | CC(C)c1ccc(NC(=O)N2c3ccccc3Sc3ccccc32)cc1 | 6% (active)
20 | CCn1c(=O)n(CC)c2cc(N3CCCC3)c(NC(=O)Nc3cc(C)cc(C)c3)cc21 | 91% (inactive)

Row | SMILES | survival
21 | CCc1ccccc1NC(=O)c1cnc(N2CCCCC2)c2ccccc12 | 96% (inactive)
22 | Cc1cccc2c1-c1sc(C(=O)N(C)c3cccc(C(F)(F)F)c3)cc1CO2 | 52% (inactive)
23 | O=C(NCc1ccccc1)C(=O)NCC(c1cccs1)S(=O)(=O)c1cccs1 (centres undefined) | 91% (inactive)
24 | CC1CCN(C(=O)c2c(NC(=O)c3ccccc3Cl)sc3c2CCC(C(C)(C)C)C3)CC1 (centres undefined) | 10% (active)
25 | O=C(Nc1cc2c(cc1C(=O)c1ccccc1Cl)OCCO2)c1ccccc1 | 113% (inactive)
26 | COc1ccc(NC(=O)CN2C(=O)CCc3cc(S(=O)(=O)N4CCOCC4)ccc32)c(OC)c1 | 80% (inactive)
27 | CCc1ccccc1NC(=O)c1ccc(F)c(S(=O)(=O)N2CCN(c3cccc(Cl)c3)CC2)c1 | 88% (inactive)
28 | Cc1cccc(Cn2c(SCc3ccc(C(=O)NC4CCCCC4)cc3)nc3ccncc32)c1 | 75% (inactive)
29 | Cc1cc(Cl)ccc1OCC(=O)N(Cc1ccc(N(C)C)cc1)C1CCS(=O)(=O)C1 (centres undefined) | 39% (active)
30 | O=C(CCC(=O)N1Cc2ccccc2Oc2ncccc21)Nc1ccc(Cl)cc1 | 37% (active)
31 | COc1ccc(-c2c(C)nn3c(-c4ccccc4)cc(-c4ccccc4)nc23)cc1OC | 96% (inactive)
32 | COc1ccccc1CNC(=O)CCC1N=C2c3ccccc3N=C(SCc3cccc(Cl)c3)N2C1=O (centres undefined) | 49% (inactive)
33 | COc1cccc(-n2cc(C(=O)NCc3cccc(Cl)c3)c3ccccc3c2=O)c1 | 58% (active)
34 | O=C(Cc1ccc(-c2ccccc2)cc1)NCCS(=O)(=O)N1CCN(c2ccccc2)CC1 | 122% (inactive)
35 | CC(C)NC(=O)CSc1nnc(Cc2ccccc2)n1C | 83% (inactive)
36 | Oc1c(C(c2ccccc2F)N2CCN(c3ccccc3F)CC2)sc2nc(-c3ccco3)nn12 (centres undefined) | 87% (inactive)
37 | O=C(CSc1ccc2ccccc2n1)Nc1nsc(-c2ccc(Cl)cc2)n1 | 57% (inactive)
38 | CCc1ccccc1NC(=O)Cc1c(C(=O)O)[nH]c2ccc(Cl)cc12 | 80% (inactive)
39 | COc1ccccc1NC(=O)CN1C(=O)CC(c2ccc(C)c(C)c2)=Nc2ccccc21 | 84% (inactive)
40 | N#Cc1c[nH]n2c(NC3CCCC3)c(-c3cccc(Br)c3)nc12 | 45% (inactive)

Row | SMILES | survival
41 | Cc1ccc(-n2nc(C(=O)N3CCN(c4cc(Cl)ccc4C)CC3)c(=O)n(C)c2=O)cc1 | 116% (inactive)
42 | O=C(NCc1cccc(F)c1)c1ccc2nc(CCc3ccccc3)oc2c1 | 79% (inactive)
43 | O=C(Cn1c2ncccc2c(=O)n1-c1ccccc1)Nc1cccc(C(F)(F)F)c1 | 67% (inactive)
44 | CCN(CC)N=Nc1ccc(S(=O)(=O)N2CCSC2C(=O)O)cc1 (centres undefined) | 103% (inactive)
45 | CCCOc1ccc(CNC(=O)c2oc3ccc4c(c3c2C)C(=O)CC(C)(CC)O4)cc1 (centres undefined) | 68% (inactive)
46 | COc1ccc(CCNc2nc3c(c(=O)n(C)c(=O)n3C)n2Cc2ccccc2Cl)cc1OC | 75% (inactive)
47 | COc1ccc(Cn2ccc3nc(C)c(C(=O)Nc4ccc(OC(F)(F)F)cc4)cc3c2=O)cc1 | 92% (inactive)
48 | CCCN1CCN(CC2=C(C(=O)OCC)C(c3cccc(OC)c3OC)NC(=O)N2)CC1 (centres undefined) | 94% (inactive)
49 | COc1cccc(NC(=O)Cn2nc(N3CCN(c4ccccc4)CC3)ccc2=O)c1 | 77% (inactive)
50 | Cc1ccc(C2Nc3ccccc3-n3c(-c4ccccc4)c4c(=O)n(C)c(=O)n(C)c4c32)o1 (centres undefined) | 59% (inactive)
51 | CCc1cccc(NC(=O)Cn2nc(-c3cc(C)ccc3C)ccc2=O)c1 | 34% (active)
52 | COc1ccc(CNC(=O)CCc2c(C)nc3c(c2C)c(=O)n(C)c(=O)n3C)cc1 | 115% (inactive)
53 | COc1ccc(NC(=O)c2cccn2-c2nnc(N3CCCCC3)s2)c(OC)c1 | 98% (inactive)
54 | N=C(N)N1CCN(CC(O)COc2ccccc2)CC1 (centres undefined) | 84% (inactive)
55 | COc1cc(CNC(=O)c2ccc3c(c2)N(C)C(=O)C2CCCCN32)cc(OC)c1OC (centres undefined) | 69% (inactive)
56 | Cc1ccccc1NC(=O)CSc1nc(-c2cccs2)nc2cc(=O)[nH]n12 | 93% (inactive)
57 | COc1ccc(CCNC(=O)CCCCn2c(=O)c3ccccc3n(CC(=O)Nc3c(C)cccc3C)c2=O)cc1OC | 115% (inactive)
58 | COc1ccccc1C(=O)Nc1cccc(C(=O)OCc2cc(=O)n3ccsc3n2)c1 | -4% (active)
59 | COc1ccc(C(C(=O)NCc2ccccc2)N(C(=O)Cn2nnc3ccccc32)c2ccc(OC)cc2)cc1 (centres undefined) | 60% (inactive)
